# Laboratory results as given in PubChem BioAssay.
# Values without a mark were called inactive. For part of these data: Entries with a potency or affinity are not part of this list. The source made the active and inactive calls. Unless noted, the rule behind the calls is not given here.
# Legend:
# [1] = antimalarial activity against Dd2 strain (AID 2302;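 active = growth inhibition above 50% at the single 2 µM test dose, taken to imply half-maximal potency below 2 µM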;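 note: 0% = DMSO untreated growth and 100% = chloroquine plus artemisinin killed control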); details: P. falciparum Dd2 in RBCs, LDH growth readout, 72 h; at 2 µM; hits give high values
# [2] = HepG2 cytotoxicity, primary screen, cytotoxicity control for P. falciparum antimalarial project, cell-based, ATP luminescence (AID 2303;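 active = inhibition above 50%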;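 note: 0% = DMSO wells and 100% = digitonin-killed cells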); details: HepG2 viability, 24-48 h, at 10 µM, hits give high values
# [3] = target: L-lactate dehydrogenase (Plasmodium falciparum (isolate CDC / Honduras)) (UniProt Q27743); assay: PfLDH activity inhibition – cell lysate, 3D7 strain, counter-screen for P. falciparum growth inhibition project (AID 2304);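 note: 0% = vehicle and 100% = reference inhibitor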; details: P. falciparum 3D7 crude extract, LDH APAD/NBT absorbance; at 2 µM; hits give high values
# [4] = inhibition of 3D7 malaria parasite growth – strain 3D7 (AID 2306);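 note: 0% = DMSO wells and 100% = chloroquine plus artemisinin control wells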; details: P. falciparum 3D7 erythrocytic growth, LDH absorbance, 72 h; at 2 µM; hits give high values
# [5] = target: Calcium-dependent protein kinase 1 (Plasmodium falciparum (isolate 3D7)) (UniProt P62344); assay: PfCDPK1 kinase inhibitors, biochemical, TCAMS library (AID 1159585; cut-off not given, nearly all actives have IC50 up to about 0.98 µM;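 note: inhibitors leave more ATP so luminescence rises with inhibition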); details: recombinant PfCDPK1, Kinase-Glo ATP depletion luminescence
# [6] = target: Plasmodium falciparum protein kinase 6 (PK6, PF3D7_1337100) (UniProt Q8IDW1); assay: PfPK6 kinase inhibitors, biochemical, TCAMS library (AID 1159586); details: recombinant PfPK6, Kinase-Glo ATP depletion luminescence
# [7] = target: Protein kinase 7 (PK7), Plasmodium falciparum 3D7 (PF3D7_0213400) (UniProt Q7YTF7); assay: inhibition of Plasmodium PK7 catalytic activity – biochemical, TCAMS antimalarial set, Kinase-Glo luminescence (AID 1159587); details: recombinant PfPK7, Kinase-Glo ATP depletion luminescence
# [8] = target: Calcium-dependent protein kinase 4 (Plasmodium falciparum (isolate 3D7)) (UniProt Q8IBS5); assay: PfCDPK4 kinase inhibitors, biochemical, TCAMS library (AID 1159588; cut-off not given, nearly all actives have IC50 up to about 0.91 µM); details: recombinant PfCDPK4, Kinase-Glo ATP depletion luminescence
# Calcium-dependent protein kinase 4 (Plasmodium falciparum (isolate 3D7)), sequence (Q8IBS5 whole entry, looked up): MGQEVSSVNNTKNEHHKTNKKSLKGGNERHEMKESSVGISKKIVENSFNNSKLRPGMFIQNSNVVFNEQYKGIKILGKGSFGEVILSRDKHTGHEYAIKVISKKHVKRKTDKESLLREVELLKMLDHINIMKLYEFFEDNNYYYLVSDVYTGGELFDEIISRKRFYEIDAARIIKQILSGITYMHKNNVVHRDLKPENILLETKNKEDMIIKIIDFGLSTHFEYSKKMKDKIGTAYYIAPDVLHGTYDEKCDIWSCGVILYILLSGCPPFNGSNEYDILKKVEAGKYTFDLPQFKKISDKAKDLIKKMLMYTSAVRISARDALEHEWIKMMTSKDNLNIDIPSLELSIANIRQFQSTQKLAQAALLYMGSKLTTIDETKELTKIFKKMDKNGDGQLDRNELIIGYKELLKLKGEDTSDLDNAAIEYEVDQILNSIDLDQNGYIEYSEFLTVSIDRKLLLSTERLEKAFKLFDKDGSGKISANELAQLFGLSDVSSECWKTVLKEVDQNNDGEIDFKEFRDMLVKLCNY
# Calcium-dependent protein kinase 1 (Plasmodium falciparum (isolate 3D7)), sequence (P62344 whole entry, looked up): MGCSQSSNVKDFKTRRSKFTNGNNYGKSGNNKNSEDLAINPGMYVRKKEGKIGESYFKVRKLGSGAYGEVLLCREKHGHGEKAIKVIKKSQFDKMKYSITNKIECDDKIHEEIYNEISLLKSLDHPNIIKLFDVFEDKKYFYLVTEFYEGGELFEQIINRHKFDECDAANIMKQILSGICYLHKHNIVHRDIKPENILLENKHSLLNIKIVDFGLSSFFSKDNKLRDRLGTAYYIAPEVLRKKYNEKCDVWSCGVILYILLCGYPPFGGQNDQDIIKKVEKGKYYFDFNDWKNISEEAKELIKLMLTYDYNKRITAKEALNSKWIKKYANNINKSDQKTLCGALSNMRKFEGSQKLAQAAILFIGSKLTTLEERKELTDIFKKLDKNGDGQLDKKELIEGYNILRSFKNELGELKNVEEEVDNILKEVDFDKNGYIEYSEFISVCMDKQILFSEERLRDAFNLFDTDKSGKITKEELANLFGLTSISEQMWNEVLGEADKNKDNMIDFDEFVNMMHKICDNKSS
# L-lactate dehydrogenase (Plasmodium falciparum (isolate CDC / Honduras)), sequence (Q27743 whole entry, looked up): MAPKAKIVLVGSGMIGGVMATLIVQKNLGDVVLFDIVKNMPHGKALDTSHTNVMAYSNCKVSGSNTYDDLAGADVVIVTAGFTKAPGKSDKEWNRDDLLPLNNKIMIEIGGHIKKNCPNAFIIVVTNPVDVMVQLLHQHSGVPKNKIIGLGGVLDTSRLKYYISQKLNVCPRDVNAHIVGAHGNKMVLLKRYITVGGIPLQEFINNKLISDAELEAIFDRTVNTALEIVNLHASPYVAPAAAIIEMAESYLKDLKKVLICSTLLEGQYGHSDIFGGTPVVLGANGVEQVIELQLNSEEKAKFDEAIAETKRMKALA
# Plasmodium falciparum protein kinase 6 (PK6, PF3D7_1337100), sequence (Q8IDW1 1-305): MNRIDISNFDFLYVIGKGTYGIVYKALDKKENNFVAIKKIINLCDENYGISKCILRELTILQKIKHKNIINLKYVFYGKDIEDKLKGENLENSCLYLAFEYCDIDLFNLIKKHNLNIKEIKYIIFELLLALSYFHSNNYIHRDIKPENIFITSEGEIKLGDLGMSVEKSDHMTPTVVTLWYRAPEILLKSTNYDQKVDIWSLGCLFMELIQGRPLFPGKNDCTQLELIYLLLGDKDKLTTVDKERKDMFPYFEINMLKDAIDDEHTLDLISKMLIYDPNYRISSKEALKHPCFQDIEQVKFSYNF
# Protein kinase 7 (PK7), Plasmodium falciparum 3D7 (PF3D7_0213400), sequence (Q7YTF7 1-343): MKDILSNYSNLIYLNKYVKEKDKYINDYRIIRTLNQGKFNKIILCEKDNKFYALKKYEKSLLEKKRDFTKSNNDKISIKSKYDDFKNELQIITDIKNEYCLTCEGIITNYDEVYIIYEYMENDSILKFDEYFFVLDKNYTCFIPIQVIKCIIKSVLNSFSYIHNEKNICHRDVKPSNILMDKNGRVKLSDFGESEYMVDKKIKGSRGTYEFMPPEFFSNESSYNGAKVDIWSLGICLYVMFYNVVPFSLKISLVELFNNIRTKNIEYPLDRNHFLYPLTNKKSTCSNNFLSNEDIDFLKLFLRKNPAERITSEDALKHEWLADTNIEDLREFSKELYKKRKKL
Structure (SMILES),growth inhibition [1],inhibition [2],inhibition [3] [%],growth inhibition [4],outcome [5],outcome [6],outcome [7],outcome [8]
CC(C)Nc1cc(C(=O)N[C@@H](Cc2ccccc2)[C@H](O)CNC2CCCCC2)cc(N2CCCCS2(=O)=O)c1,98% (active),9%,4,98% (active),inactive,inactive,inactive,inactive
N#Cc1cccc(C(=O)Nc2cccc(-c3cccc(CN4CCNCC4)c3)c2)c1,10%,37%,-3,89% (active),inactive,inactive,inactive,inactive
CCCCCCN1CCC(CNCc2cccc(Cl)c2)CC1,13%,8%,1,85% (active),inactive,inactive,inactive,inactive
COc1cc(F)c2nccc([C@@H](O)CN3CC[C@@H](NC(=O)OCc4ccccc4)[C@@H](F)C3)c2c1,100% (active),44%,2,99% (active),inactive,inactive,inactive,inactive
Cc1cc(C)c(NC(=O)NC2CCN(CCCCCNC(=O)/C=C/c3ccc(Cl)c(Cl)c3)CC2)c(C)c1,17%,30%,2,103% (active),inactive,inactive,inactive,inactive
COc1cc(Cc2cnc(N)nc2N)cc(OCCCCCC(=O)O)c1OC,2%,-16%,-4,95% (active),inactive,inactive,inactive,inactive
O=C(Nc1cccc(-c2ccc(CN3CCC(O)CC3)cc2)c1)c1cccc(Cl)c1,2%,11%,-11,96% (active),inactive,inactive,inactive,inactive
COc1nc2c(N3CCN(CCNCc4ccc5c(n4)NC(=O)CO5)CC3)ccnc2cc1F,9%,18%,-2,101% (active),inactive,inactive,inactive,inactive
CCN(C1CCCCC1)S(=O)(=O)c1ccc(OC)c(N2CCN(C(=O)C(Cl)(Cl)Cl)CC2)c1,85% (active),0%,3,100% (active),inactive,inactive,inactive,inactive
CC(=O)Nc1ccc(CN2CCC(NC(=O)c3ccc(-c4cccc(Cl)c4)s3)CC2)cc1,59% (active),34%,3,97% (active),inactive,inactive,inactive,inactive
CNc1nc(NN=Cc2cc([N+](=O)[O-])c(Cl)cc2Cl)nc(Nc2cccc(C(F)(F)F)c2)n1,97% (active),13%,9,100% (active),inactive,inactive,inactive,inactive
Cc1cc(N2CCCC2)nc(Nc2ccc(NC(=O)c3ccccc3C)cc2)n1,40%,22%,2,100% (active),inactive,inactive,inactive,inactive
Cc1cc(-c2ccc3c(c2)CCN(CCCOc2ccc4c(c2)CCN4C(=O)/C=C/c2ccccc2Cl)CC3)no1,50% (active),52% (active),1,88% (active),inactive,inactive,inactive,inactive
CN1CCN(CCCN(Cc2csc(-c3ccc(CNCc4ccccc4)cc3)n2)C(=O)Nc2ccc3ccccc3c2)CC1,63% (active),12%,3,94% (active),inactive,inactive,inactive,inactive
CCCCN1CCN(CC(O)CNC(=O)Nc2ccc(Cl)cc2)CC1 (configuration not stated),99% (active),17%,-3,101% (active),inactive,inactive,inactive,inactive
COc1ccc(C2CCN(CCCCNC(=O)c3ccc(NC(=O)c4ccc(Cl)cc4)cc3)CC2)cc1Cl,75% (active),28%,4,97% (active),inactive,inactive,inactive,inactive
Oc1ccc(CCCNc2nc(NCc3cccc4ccccc34)nc(NC3CCNCC3)n2)cc1,-3%,8%,1,91% (active),inactive,inactive,inactive,inactive
Cc1cccc2[nH]c(-c3ccc(-c4cccc(NC(=O)Cc5cnc[nH]5)c4)cc3)nc12,21%,13%,-4,98% (active),inactive,inactive,inactive,inactive
CNC(=O)NC1=NC(C)(C)N(OCc2ccc(Cl)c(Cl)c2)C(NC(=O)NC)=N1,-3%,1%,-2,99% (active),inactive,inactive,inactive,inactive
CNc1ccc(CNCc2ccc(-c3ccc(-c4nc5c(C)cccc5[nH]4)s3)cc2)cc1,94% (active),29%,-5,101% (active),inactive,inactive,inactive,inactive

Structure (SMILES),growth inhibition [1],inhibition [2],inhibition [3] [%],growth inhibition [4],outcome [5],outcome [6],outcome [7],outcome [8]
CCOC(=O)c1[nH]c(-c2cccc(F)c2)nc1N,2%,0%,9,98% (active),inactive,inactive,inactive,inactive
CCCCCc1cc(OC(=O)CCCN(CC)CC)c2c(c1)OC(C)(C)C=C2C1=CCN(Cc2ccc3ccccc3c2)CC1,92% (active),94% (active),-2,100% (active),inactive,inactive,inactive,inactive
COc1ccc2cc(-c3nc(-c4c(Cl)cccc4Cl)[nH]c3-c3ccnc(NCCCN4CCCCC4C)c3)ccc2c1 (configuration not stated),86% (active),19%,-1,94% (active),inactive,inactive,inactive,inactive
Cc1sc(CNCCCNc2cc(=O)c3ccccc3[nH]2)cc1Br,83% (active),12%,-3,100% (active),inactive,inactive,inactive,inactive
FC(F)(F)c1cccc(CNCC2CCN(Cc3ccc4c(c3)OCO4)CC2)c1,19%,21%,1,100% (active),inactive,inactive,inactive,inactive
OC(CNCCCCCCNCC(O)c1ccc(Cl)c(Cl)c1)c1ccc(Cl)c(Cl)c1 (configuration not stated),17%,99% (active),-5,90% (active),inactive,inactive,inactive,inactive
c1cc(-c2ccc(CN3CCN(c4ccncc4)CC3)cc2)cc(-c2nc3ccccc3[nH]2)c1,100% (active),61% (active),-2,101% (active),inactive,inactive,inactive,inactive
CC(=O)NCCNCc1cccc(C(=O)NCc2cccc(C(F)(F)F)c2)c1,-2%,1%,1,95% (active),inactive,inactive,inactive,inactive
CN(C)CCC(O)C=C(c1ccc(Cl)cc1)c1ccc(Cl)cc1 (configuration not stated),85% (active),33%,1,93% (active),inactive,inactive,inactive,inactive
O=C(/C=C/c1ccc(Cl)c(Cl)c1)NCCCCCN1CCCN(C(=O)Nc2ccc(OC(F)F)cc2)CC1,-4%,39%,3,99% (active),inactive,inactive,inactive,inactive
Cc1cc(=O)[nH]c2cc(Nc3ccnc(Nc4cccc(C(N)=O)c4)n3)ccc12,98% (active),27%,-4,99% (active),inactive,inactive,inactive,inactive
COc1cccc(-c2ccc3c(-c4cccc(S(C)(=O)=O)c4)cnc(N)c3c2)c1,21%,45%,-6,96% (active),inactive,inactive,inactive,inactive
C=CCCCNCC(NCCCNc1cc(=O)c2ccccc2[nH]1)c1cc(Br)cc(Br)c1 (configuration not stated),19%,-3%,-1,94% (active),inactive,inactive,inactive,inactive
N#CCCN1CCN(Cc2ccc(-c3ccc(-c4nc5ccc(F)cc5[nH]4)s3)cc2)CC1,38%,58% (active),6,99% (active),inactive,inactive,inactive,inactive
CCNc1cc(C(=O)N[C@@H](Cc2ccccc2)[C@H](O)CNCc2ccc3c(c2)OCCO3)cc(N2CCCCS2(=O)=O)c1,45%,-1%,-1,95% (active),inactive,inactive,inactive,inactive
COc1ccc2c(c1C1CCN(CCCCNC(=O)c3ccc(-c4ccc(Cl)cn4)cc3)CC1)CCCC2,49%,29%,-2,90% (active),inactive,inactive,inactive,inactive
O=[N+]([O-])c1ccc(-n2nc(Cc3ccccc3)n(Cc3cccc(F)c3)c2=S)c(C(F)(F)F)c1,100% (active),4%,-3,101% (active),inactive,inactive,inactive,inactive
COc1cccc2c(NN=Cc3cccc(F)c3)ccnc12,44%,12%,5,99% (active),inactive,inactive,inactive,inactive
Cc1ccccc1C1CCN(C2CCC(NC(=O)c3cc(-c4ccc(Cl)cc4)cs3)CC2)CC1 (configuration not stated),100% (active),99% (active),-2,101% (active),inactive,inactive,inactive,inactive
